Results on 37 targets are retold here after the supplement of paper PMC12067093, “Discovery and optimisation of a covalent ligand for TRIM25 and its application to targeted protein ubiquitination” (Chemical Science, 2025).

Compound in this assay: CC1Cc2ccccc2N1C(=O)C1CCCN(C1)C(=O)CCl (mixture of isomers) [TRIM25 ligand 11 (diastereomer mixture)]
In words: probe-labelled cysteine peptide fold change vs DMSO (competition) (log2 fold change); higher = less target engagement (more negative = stronger competition). Conditions: THP-1, incubation time: 4 h.

The full data set covers some 21,000 targets. This sample favours those with the largest changes.
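Note: competitive chemoproteomic profiling in live THP-1 cells with an iodoacetamide desthiobiotin (IA-DTB) probe, comparing probe-labelled peptide intensities in compound-treated cells against DMSO-treated controls.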

UniProt Q8IW45, sequence (Q8IW45 whole entry, looked up): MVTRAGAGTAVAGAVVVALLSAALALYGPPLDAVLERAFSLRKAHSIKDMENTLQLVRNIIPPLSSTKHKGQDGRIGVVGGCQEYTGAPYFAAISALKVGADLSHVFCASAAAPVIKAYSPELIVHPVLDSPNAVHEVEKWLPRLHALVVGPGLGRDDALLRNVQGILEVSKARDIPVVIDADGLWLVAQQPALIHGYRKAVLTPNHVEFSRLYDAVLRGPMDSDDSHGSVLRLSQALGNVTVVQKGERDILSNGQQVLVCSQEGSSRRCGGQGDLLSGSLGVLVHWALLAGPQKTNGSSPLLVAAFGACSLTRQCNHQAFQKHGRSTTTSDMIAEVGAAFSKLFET
UniProt O94851, sequence (O94851 whole entry, looked up): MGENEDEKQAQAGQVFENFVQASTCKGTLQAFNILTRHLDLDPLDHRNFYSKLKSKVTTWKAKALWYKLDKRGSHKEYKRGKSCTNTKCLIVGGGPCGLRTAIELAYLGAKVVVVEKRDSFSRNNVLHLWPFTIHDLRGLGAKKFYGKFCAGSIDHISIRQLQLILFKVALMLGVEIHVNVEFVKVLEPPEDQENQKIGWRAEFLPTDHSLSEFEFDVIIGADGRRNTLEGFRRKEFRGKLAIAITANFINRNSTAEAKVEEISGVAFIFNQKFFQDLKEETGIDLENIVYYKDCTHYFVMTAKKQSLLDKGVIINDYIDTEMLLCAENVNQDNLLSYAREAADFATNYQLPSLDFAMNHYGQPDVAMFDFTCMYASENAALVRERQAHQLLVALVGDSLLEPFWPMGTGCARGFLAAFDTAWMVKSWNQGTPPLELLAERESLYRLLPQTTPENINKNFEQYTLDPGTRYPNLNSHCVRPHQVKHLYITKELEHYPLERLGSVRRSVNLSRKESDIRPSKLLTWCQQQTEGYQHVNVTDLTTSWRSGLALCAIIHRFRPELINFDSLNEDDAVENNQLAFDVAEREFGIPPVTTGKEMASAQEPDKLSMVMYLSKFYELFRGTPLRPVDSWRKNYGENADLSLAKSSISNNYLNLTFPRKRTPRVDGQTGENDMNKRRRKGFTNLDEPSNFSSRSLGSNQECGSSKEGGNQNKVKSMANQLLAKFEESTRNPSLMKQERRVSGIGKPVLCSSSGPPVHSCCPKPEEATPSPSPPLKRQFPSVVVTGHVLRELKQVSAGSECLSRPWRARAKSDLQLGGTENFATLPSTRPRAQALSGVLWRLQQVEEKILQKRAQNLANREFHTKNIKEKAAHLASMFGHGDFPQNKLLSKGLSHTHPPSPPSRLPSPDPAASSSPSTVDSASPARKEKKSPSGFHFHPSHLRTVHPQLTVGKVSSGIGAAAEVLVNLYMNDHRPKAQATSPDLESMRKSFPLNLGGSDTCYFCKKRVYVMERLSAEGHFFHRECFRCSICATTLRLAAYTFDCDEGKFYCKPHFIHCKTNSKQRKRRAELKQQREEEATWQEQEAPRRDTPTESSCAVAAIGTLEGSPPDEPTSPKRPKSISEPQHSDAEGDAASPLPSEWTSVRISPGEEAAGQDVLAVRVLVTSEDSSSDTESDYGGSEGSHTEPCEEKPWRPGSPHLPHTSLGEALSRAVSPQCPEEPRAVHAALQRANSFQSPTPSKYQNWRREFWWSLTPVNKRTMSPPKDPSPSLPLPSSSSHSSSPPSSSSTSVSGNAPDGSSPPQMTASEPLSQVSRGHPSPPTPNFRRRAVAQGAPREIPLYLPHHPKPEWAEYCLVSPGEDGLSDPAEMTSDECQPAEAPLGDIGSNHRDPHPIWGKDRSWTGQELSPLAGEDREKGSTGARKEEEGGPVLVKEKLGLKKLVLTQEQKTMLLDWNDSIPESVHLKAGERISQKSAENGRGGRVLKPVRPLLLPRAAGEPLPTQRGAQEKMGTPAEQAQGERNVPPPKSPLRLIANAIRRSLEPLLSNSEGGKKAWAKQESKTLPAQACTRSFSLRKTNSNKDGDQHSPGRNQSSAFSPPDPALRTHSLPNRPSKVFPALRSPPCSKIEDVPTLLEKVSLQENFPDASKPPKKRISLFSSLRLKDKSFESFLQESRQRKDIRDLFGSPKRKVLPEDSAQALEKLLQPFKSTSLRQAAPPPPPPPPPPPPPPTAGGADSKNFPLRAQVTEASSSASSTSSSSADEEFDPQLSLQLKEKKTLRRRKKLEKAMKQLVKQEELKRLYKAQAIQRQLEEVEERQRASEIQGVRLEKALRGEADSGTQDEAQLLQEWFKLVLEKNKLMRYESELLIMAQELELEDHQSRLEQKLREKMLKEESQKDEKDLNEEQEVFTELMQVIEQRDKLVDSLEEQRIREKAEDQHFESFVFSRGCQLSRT
UniProt Q8NA29, sequence (Q8NA29 whole entry, looked up): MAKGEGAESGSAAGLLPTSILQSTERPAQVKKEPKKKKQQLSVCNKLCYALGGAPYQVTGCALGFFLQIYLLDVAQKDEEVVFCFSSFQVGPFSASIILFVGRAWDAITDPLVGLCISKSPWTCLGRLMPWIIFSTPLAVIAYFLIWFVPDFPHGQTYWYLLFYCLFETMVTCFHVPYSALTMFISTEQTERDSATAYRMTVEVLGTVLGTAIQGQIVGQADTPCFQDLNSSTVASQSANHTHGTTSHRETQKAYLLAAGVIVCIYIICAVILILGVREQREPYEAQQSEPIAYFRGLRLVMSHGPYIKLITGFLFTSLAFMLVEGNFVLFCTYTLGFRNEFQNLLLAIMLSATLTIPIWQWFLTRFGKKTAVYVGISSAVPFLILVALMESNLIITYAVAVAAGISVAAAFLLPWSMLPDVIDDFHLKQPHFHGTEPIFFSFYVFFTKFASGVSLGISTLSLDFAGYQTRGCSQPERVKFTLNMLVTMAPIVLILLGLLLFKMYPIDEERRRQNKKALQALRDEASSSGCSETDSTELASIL
UniProt Q9NR45, sequence (Q9NR45 whole entry, looked up): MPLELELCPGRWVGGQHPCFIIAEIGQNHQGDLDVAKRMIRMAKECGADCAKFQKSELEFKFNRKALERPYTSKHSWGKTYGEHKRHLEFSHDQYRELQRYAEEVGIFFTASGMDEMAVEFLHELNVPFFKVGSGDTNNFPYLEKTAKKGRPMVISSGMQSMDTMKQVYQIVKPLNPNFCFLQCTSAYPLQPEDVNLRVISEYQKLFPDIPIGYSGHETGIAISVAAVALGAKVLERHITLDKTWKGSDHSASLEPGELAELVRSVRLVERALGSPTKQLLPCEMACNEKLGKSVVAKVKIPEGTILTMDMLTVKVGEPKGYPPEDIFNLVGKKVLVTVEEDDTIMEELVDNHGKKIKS
UniProt Q00266, sequence (Q00266 whole entry): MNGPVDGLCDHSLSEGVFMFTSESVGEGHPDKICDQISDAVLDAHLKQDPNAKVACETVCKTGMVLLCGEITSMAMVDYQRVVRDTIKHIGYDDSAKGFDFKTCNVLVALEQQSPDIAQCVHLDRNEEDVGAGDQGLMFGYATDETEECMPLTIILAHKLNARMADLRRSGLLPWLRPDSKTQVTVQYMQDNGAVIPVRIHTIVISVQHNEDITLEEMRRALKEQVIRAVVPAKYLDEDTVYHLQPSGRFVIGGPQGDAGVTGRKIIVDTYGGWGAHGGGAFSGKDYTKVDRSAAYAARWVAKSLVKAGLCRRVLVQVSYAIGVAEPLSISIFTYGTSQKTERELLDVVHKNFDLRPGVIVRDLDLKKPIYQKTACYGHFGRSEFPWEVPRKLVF
UniProt P50579, sequence (P50579 whole entry, looked up): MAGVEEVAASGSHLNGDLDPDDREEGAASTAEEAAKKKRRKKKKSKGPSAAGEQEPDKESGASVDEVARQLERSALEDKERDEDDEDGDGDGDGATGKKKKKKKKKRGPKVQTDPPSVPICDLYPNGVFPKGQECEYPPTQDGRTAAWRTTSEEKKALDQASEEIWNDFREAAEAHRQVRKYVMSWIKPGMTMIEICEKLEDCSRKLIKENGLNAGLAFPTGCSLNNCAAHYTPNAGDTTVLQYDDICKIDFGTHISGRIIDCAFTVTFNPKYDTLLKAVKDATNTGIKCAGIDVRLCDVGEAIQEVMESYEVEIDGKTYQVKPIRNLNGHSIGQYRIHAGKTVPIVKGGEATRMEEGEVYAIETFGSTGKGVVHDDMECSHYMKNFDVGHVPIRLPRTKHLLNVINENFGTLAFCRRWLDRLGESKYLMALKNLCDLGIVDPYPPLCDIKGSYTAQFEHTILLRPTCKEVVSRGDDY
UniProt Q13496, sequence (Q13496 whole entry, looked up): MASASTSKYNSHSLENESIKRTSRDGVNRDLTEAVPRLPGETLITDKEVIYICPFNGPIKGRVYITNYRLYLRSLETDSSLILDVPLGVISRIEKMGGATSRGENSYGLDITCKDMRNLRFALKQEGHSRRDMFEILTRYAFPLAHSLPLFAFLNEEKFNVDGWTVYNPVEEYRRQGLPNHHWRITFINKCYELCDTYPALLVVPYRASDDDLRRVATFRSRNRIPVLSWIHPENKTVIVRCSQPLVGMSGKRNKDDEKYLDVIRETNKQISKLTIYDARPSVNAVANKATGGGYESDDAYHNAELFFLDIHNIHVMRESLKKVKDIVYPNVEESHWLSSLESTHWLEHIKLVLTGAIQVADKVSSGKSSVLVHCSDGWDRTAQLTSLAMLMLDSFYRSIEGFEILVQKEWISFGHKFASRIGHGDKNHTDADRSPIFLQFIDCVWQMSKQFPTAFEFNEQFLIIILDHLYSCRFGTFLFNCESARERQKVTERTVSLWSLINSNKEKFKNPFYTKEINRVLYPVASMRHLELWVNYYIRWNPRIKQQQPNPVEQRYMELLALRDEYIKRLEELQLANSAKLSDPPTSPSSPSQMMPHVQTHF
UniProt Q9NRN9, sequence (Q9NRN9 whole entry, looked up): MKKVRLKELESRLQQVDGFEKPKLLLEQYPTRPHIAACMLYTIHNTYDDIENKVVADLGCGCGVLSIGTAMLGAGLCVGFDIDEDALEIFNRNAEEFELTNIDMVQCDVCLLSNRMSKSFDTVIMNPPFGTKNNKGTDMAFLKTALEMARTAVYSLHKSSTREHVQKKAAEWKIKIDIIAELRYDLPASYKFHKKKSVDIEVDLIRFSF

Regarding “MACF1_Q9UPN3_3619_QQNTCHQQLEDLCSWVGQAER (UniProt Q9UPN3)”, the “probe-labelled cysteine peptide fold change” value by setting is: (10 µM) -0.474; (50 µM) 0.118.

“MYH3_P11055_1412_CASLEK<|>MYH1_P12882_1415_CASLEK<|>MYH8_P13535_1414_CASLEK<|>MYH2_Q9UKX2_1417_CASLEK<|>MYH13_Q9UKX3_1415_CASLEK<|>MYH4_Q9Y623_1415_CASLEK (UniProt Q9Y623+Q9UKX3+Q9UKX2+P13535+P12882+P11055)”: the “probe-labelled cysteine peptide fold change” value runs as follows: (10 µM) 0.356; (50 µM) 0.307.

Take “MGMT_P16455_145_GNPVPILIPCHR (UniProt P16455)”: the “probe-labelled cysteine peptide fold change” value is, setting by setting: (10 µM) -0.499; (50 µM) -1.05.

Turning to “MYO9B_Q13459_152_QQADFDDLCNLPELTEGNLLK (UniProt Q13459)”, the “probe-labelled cysteine peptide fold change” value (10 µM) is -0.135 and the “probe-labelled cysteine peptide fold change” value (50 µM) was -0.0276.

For the target “MYH9_P35579_896_LQLQEQLQAETELCAEAEELRAR (UniProt P35579)”, the “probe-labelled cysteine peptide fold change” value (10 µM) was -0.566 and the “probe-labelled cysteine peptide fold change” value (50 µM) was -0.0747.

With “METAP2_P50579_263_IIDCAFTVTFNPK (UniProt P50579)”, the “probe-labelled cysteine peptide fold change” value was 0.0495 (10 µM) and 0.114 (50 µM).

For “MTM1_Q13496_242_CSQPLVGMSGKR (UniProt Q13496)”, the “probe-labelled cysteine peptide fold change” value was -0.862 (10 µM) and -0.255 (50 µM).

“MSH6_P52701_1158+1165_QAGLLAVMAQMGCYVPAEVCR (UniProt P52701)”: the “probe-labelled cysteine peptide fold change” value reads like this: (10 µM) -0.115; (50 µM) -0.66.

In the case of “MELTF_P08582_603_SEDYELLCPNGAR (UniProt P08582)”, the “probe-labelled cysteine peptide fold change” value came out at 0.0149 (10 µM) and 0.0229 (50 µM).

Take “MRM3_Q9HC36_309_ASDHGWVCDQR (UniProt Q9HC36)”: the “probe-labelled cysteine peptide fold change” value (10 µM) came out at 0.135 and the “probe-labelled cysteine peptide fold change” value (50 µM) was -0.1.

As for “LUC7L3_O95232_58_SDLGPCEK (UniProt O95232)”, the “probe-labelled cysteine peptide fold change” value is, setting by setting: (10 µM) -0.0397; (50 µM) -0.155.

Turning to “MAT1A_Q00266_34_ICDQISDAVLDAHLK (UniProt Q00266)”, the “probe-labelled cysteine peptide fold change” value turned out to be 0.555 (10 µM) and 0.255 (50 µM).

Consider “MYO1G_B0I1T2_618_LDENHCR (UniProt B0I1T2)”, for which the “probe-labelled cysteine peptide fold change” value amounted to 0.054 (10 µM) and 0.247 (50 µM).

For “MATR3_P43243_230_CRDDSFFGETSHNYHK (UniProt P43243)”, the “probe-labelled cysteine peptide fold change” value reads like this: (10 µM) 0.0188; (50 µM) -0.0509.

Consider “MTREX_P42285_983_LEIDEETYLSSFKPHLMDVVYTWATGATFAHICK (UniProt P42285)”, for which the “probe-labelled cysteine peptide fold change” value reads like this: (10 µM) 0.115; (50 µM) -0.0469.

Take “METAP1_P53582_255_KLVQTTYECLMQAIDAVKPGVR (UniProt P53582)”: the “probe-labelled cysteine peptide fold change” value (10 µM) is -0.564 and the “probe-labelled cysteine peptide fold change” value (50 µM) was -0.516.

In the case of “MICAL2_O94851_1059_PHFIHCK (UniProt O94851)”, the “probe-labelled cysteine peptide fold change” value is 0.00568 (10 µM) and 0.0284 (50 µM).

Regarding “NCAPH_Q15003_114_FTNTQITEHYSTCIK (UniProt Q15003)”, the “probe-labelled cysteine peptide fold change” value runs as follows: (10 µM) 0.199; (50 µM) -0.135.

For the target “NAXD_Q8IW45_261_GERDILSNGQQVLVCSQEGSSR (UniProt Q8IW45)”, the “probe-labelled cysteine peptide fold change” value by setting is: (10 µM) 0.0581; (50 µM) 0.131.

Regarding “MTPAP_Q9NVV4_324_FSHQASGFQCDLTTNNR (UniProt Q9NVV4)”, the “probe-labelled cysteine peptide fold change” value runs as follows: (10 µM) 0.592; (50 µM) 0.896.

In the case of “MFSD2A_Q8NA29_44_KQQLSVCNK (UniProt Q8NA29)”, the “probe-labelled cysteine peptide fold change” value was -0.207 (10 µM) and -0.294 (50 µM).

Turning to “MED13L_Q71F56_1457_LGQHKPICK (UniProt Q71F56)”, the “probe-labelled cysteine peptide fold change” value is -0.182 (10 µM) and -0.263 (50 µM).

Regarding “MAD1L1_Q9Y6D9_662_LTSLYAEHPGDCLIFK (UniProt Q9Y6D9)”, the “probe-labelled cysteine peptide fold change” value is 0.00589 (10 µM) and -0.0309 (50 µM).

“MDN1_Q9NU22_1400_TTICQVFAALANQK (UniProt Q9NU22)”: the “probe-labelled cysteine peptide fold change” value runs as follows: (10 µM) 0.156; (50 µM) 0.0599.

For the target “MORC3_Q14149_744_ETCHQSTETDAVFLLESINGK (UniProt Q14149)”, the “probe-labelled cysteine peptide fold change” value runs as follows: (10 µM) 0.143; (50 µM) -0.605.

For the target “MATR3_P43243_821_NTHCSSLPHYQK (UniProt P43243)”, the “probe-labelled cysteine peptide fold change” value is 0.121 (10 µM) and -0.196 (50 µM).

As for “MTA2_O94776_106_CSVTLLNETDILSQYLEK (UniProt O94776)”, the “probe-labelled cysteine peptide fold change” value by setting is: (10 µM) 0.0256; (50 µM) 0.178.

For “MAU2_Q9Y6X3_145_AIQISQQTPYWHCR (UniProt Q9Y6X3)”, the “probe-labelled cysteine peptide fold change” value is -0.167 (10 µM) and 0.0177 (50 µM).

“MORC3_Q14149_717_QCHMFTDQIK (UniProt Q14149)”: the “probe-labelled cysteine peptide fold change” value was -0.0943 (10 µM) and 0.000884 (50 µM).

Take “MKNK2_Q9HBH9_136_EVEMLYQCQGHR (UniProt Q9HBH9)”: the “probe-labelled cysteine peptide fold change” value (10 µM) was found to be 0.495 and the “probe-labelled cysteine peptide fold change” value (50 µM) was 0.556.

As for “NANS_Q9NR45_19_WVGGQHPCFIIAEIGQNHQGDLDVAK (UniProt Q9NR45)”, the “probe-labelled cysteine peptide fold change” value is, setting by setting: (10 µM) 0.0689; (50 µM) 0.0782.

For “LYAR_Q9NX58_6+9_VFFTCNACGESVKK (UniProt Q9NX58)”, the “probe-labelled cysteine peptide fold change” value runs as follows: (10 µM) -0.135; (50 µM) -0.2.

For “MAP4K2_Q12851_302_ASDPHLGTPSPEDCELETYDMFPDTIHSR (UniProt Q12851)”, the “probe-labelled cysteine peptide fold change” value (10 µM) was -0.0289 and the “probe-labelled cysteine peptide fold change” value (50 µM) is -0.161.

Turning to “MCU_Q8NE86_97_CQFTLKPISDSVGVFLR (UniProt Q8NE86)”, the “probe-labelled cysteine peptide fold change” value was -0.212 (10 µM) and -0.196 (50 µM).

On to “MRTO4_Q9UKD2_176_RGVVTLLSDYEVCK (UniProt Q9UKD2)”, for which the “probe-labelled cysteine peptide fold change” value runs as follows: (10 µM) 0.091; (50 µM) -0.0317.

Take “MPG_P29372_56_AGQPHSSSDAAQAPAEQPHSSSDAAQAPCPR (UniProt P29372)”: the “probe-labelled cysteine peptide fold change” value is, setting by setting: (10 µM) 0.193; (50 µM) -0.822.

As to “METTL5_Q9NRN9_107+110_NAEEFELTNIDMVQCDVCLLSNR (UniProt Q9NRN9)”, the “probe-labelled cysteine peptide fold change” value is, setting by setting: (10 µM) -0.067; (50 µM) -0.00432.
